PubChem BioAssay AID624304 (Sanford-Burnham Center for Chemical Genomics, 2012)
About 1,800 (0.5%) of roughly 360,000 compounds were called active.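 The calls were made as follows: active = interference check ratio from 0.5 to 1.5 plus GFP to RFP signal ratio inhibition reaching or exceeding a fixed threshold (cut at about 30% in these data, passing the limit was not always enough); inactive = the rest.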 Only a selection was taken, and actives are over-represented in it overall.

Experiment: gst-4 reporter inhibition in live C. elegans – whole organism, uHTS, GFP/RFP fluorescence ratio, strain VP596, SKN-1 inhibitor project, primary screen (AID 624304)
Settings: C. elegans VP596 Pgst-4::GFP/RFP ratio, acrylamide-induced, 24 h; at 21.8 µM; stronger effect = higher value

inhibition, active:
CN=C1C=C/C(=N/N=c2\ccn(O)cc2C)C=C1C 41.1%, COc1ccc2nc(NC(=O)c3ccc(Br)s3)sc2c1 38.2%, N#CC1=C(N)Oc2c(sc3ccccc23)C1c1ccco1 (stereo not drawn) 35%, CCOC(=O)/C=C/CN(C(=O)OC(C)(C)C)S(=O)(=O)N1CC=CC1 35.2%, Cc1nn(-c2ncc(C(F)(F)F)cc2Cl)c(=O)n1-c1ccccc1 35.6%, Cc1cc(N=Nc2ccc3ccccc3c2)ccc1O 44.4%, N#CC1(Nc2ccc(-c3ccc(Cl)cc3)cc2)CCCC1 69%, c1ccc(Nc2nc(-c3ccncc3)cs2)nc1 38.3%, CC1CCN(c2oc(-c3ccccc3F)nc2C#N)CC1 35.4%, CN1c2ccc(C=O)c3c(C=O)ccc(c23)N(C)C1(C)C 39.8%, COc1cc(N2CCCC2)c(OC)cc1/C=C(/C#N)c1cccc(Br)c1 45.8%, COc1cc(C(=O)Nc2nccs2)cc(OC)c1OC 41.9%, Brc1ccc2nc(N3CCCC3)sc2c1 52%, COc1ncnc2c1N=C1CC(C)(C)CC(N)=C1S2 46.6%, O=C(O)CCCN1C(=O)c2ccccc2Sc2ncccc21 45.5%, O=C1/C(=C/c2cccs2)CCC1C1CCCC1 (stereo not drawn) 41.6%, Cc1nc2nc(C)c(CCC(=O)N3CCN(c4ccccc4)CC3)c(C)n2n1 35.7%, Fc1ccccc1OCCSc1nc2ccccc2o1 36.2%

inhibition, inactive:
CCC1CCCCN1C(=O)CSc1nc2c(c(=O)n(C)c(=O)n2C)n1C (stereo not drawn) 10.5%, CCCN(CCC)c1ccc(C(O)c2nnc(-c3ccccc3)o2)cc1 (stereo not drawn) 5.96%, C=CCC[C@H](Cc1ccc(F)cc1)C(=O)OC[C@@H](Cc1c[nH]c2ccccc12)NC(=O)[C@H](CC=C)CC(=O)N[C@H](CO)Cc1ccccc1 1.71%, OCC[C@H]1C[C@H](O)[C@@H](O)[C@]2(CCCCO2)O1 -7.25%, COc1ccccc1N1CCN(CC(=O)Nc2ccnn2C2CCCC2)CC1 -9.67%, Cn1nnnc1SCC(=O)Nc1cccc(S(=O)(=O)N2CCCCC2)c1 6.32%, CCOC(=O)c1cccc(NC(=O)C2CCN(c3ncnc4c3nc3n4CCCCC3)CC2)c1 -10.7%, CC(NC(=O)c1ccco1)C(=O)Nc1nc(-c2ccccn2)cs1 (stereo not drawn) -5.6%, COC(=O)c1ccccc1N=NNc1ccc([N+](=O)[O-])cc1 20.6%, N#Cc1ccc(OCC(=O)Nc2nc(-c3ccccn3)cs2)cc1 0.752%, O=C(NC(=S)Nc1ccc(S(=O)(=O)Nc2ncccn2)cc1)c1cccc(Br)c1 -6.45%, O=C(Nc1ccc(-n2cccn2)cc1)C1CCN(Cc2ccsc2)CC1 -1.22%, COc1cc(OC)cc(C(=O)OCC(=O)Nc2sccc2C(N)=O)c1 0.966%, CC1(C)N=C(N)NC(Nc2ccc(Cl)cc2)=N1 9.6%, CC1Cc2ccccc2N1C(=O)CSc1nnc(C2CC2)n1C (stereo not drawn) 8.36%, Cc1cc(C)c2nc(-c3cccnc3)cc(C(=O)Nc3ccc(S(=O)(=O)Nc4onc(C)c4C)cc3)c2c1 0.27%, O=C(OCC(=O)N1CCCC1=O)c1cc(S(=O)(=O)N2CCOCC2)ccc1Cl 6.4%, COc1ccc(Cc2nnc(NC(=O)c3cc(OC)c(OC)c(OC)c3)s2)cc1OC -13.7%, O=C(CCCC(=O)N(CC(=O)NC1CCCC1)Cc1ccccc1Cl)Nc1ccccn1 12%, COc1cccc(NC(=S)C(C#N)=C2N(C)c3ccccc3N2C)c1 -3.75%, Nc1nc(NCCCN2CCOCC2)nc(Nc2ccccc2)c1[N+](=O)[O-] 5.52%, Cc1cccc(N2CCN(C(=O)c3cccc(S(=O)(=O)N4CCc5ccccc5C4)c3)CC2C)c1 (stereo not drawn) -16.8%, CC1(C(=O)NS(=O)(=O)c2cccc(F)c2)CCN1C(=O)Cc1ccc(Cl)cc1Cl (stereo not drawn) 15.6%, COc1ccc(OC)c(/C(C)=N\NC(=O)c2cc3cc(Cl)ccc3n2C)c1 1.75%, Clc1ccc(COn2c(-c3ccc(Cl)cc3Cl)nc3ncccc32)cc1 28.6%, Cc1c(C=O)c2ccccc2n1CC(=O)O -4.35%, COc1ccc(C)cc1NC(=O)c1[nH]c(C)c(C(C)=O)c1C -2.27%, c1ccc2c(c1)CCc1snnc1-2 11%, O=C(NC(c1ccc(Cl)cc1)c1cnccn1)C1CCN(Cc2ccc(Cl)cc2)CC1 (stereo not drawn) -1.18%, S=c1[nH]ccn1-c1ccc(Cl)cc1 1.55%, Cc1cc(OCc2cc(C(=O)NCc3cc(C(C)C)no3)no2)cc(C)c1Cl 1.98%, COc1cccc(NC(=O)C(Sc2nnnn2C)c2ccccc2)c1 (stereo not drawn) 17.4%, COc1ccccc1N(CCOc1ccccc1)S(=O)(=O)c1ccccc1 3.24%, NS(=O)(=O)c1ccccc1NC(=O)c1c(O)c2ccccc2[nH]c1=O 5.41%, CCN1CCN(c2sc(S(C)(=O)=O)nc2S(=O)(=O)c2ccc(Cl)cc2)CC1 -10.1%, N#Cc1nc(-c2cccc3ccccc23)oc1N 16.8%, Cc1c(C(=O)NCC(c2ccco2)N2CCCC2)oc2ccc(Cl)cc12 (stereo not drawn) 3.49%, O=C(O)/C(=C/c1cccnc1)NC(=O)c1ccccc1 0.0898%, Fc1cccc(Cl)c1COc1ccc(-c2nnco2)cc1 23.1%, CCOC(=O)C1=C(CNC2CCCCC2)NC(=O)NC1c1cc(C)ccc1C (stereo not drawn) -5.96%, CCC(Oc1ccccc1)C(=O)OCC(=O)Nc1c(C)nn(-c2ccccc2)c1C (stereo not drawn) 15.9%, O=[N+]([O-])c1cc([N+](=O)[O-])c(Oc2cc(F)cc(F)c2F)cc1NN1CCCCC1 15.8%, CCOc1ccc(NC(=O)N(CCC(C)C)C(C)c2ccco2)cc1 (stereo not drawn) -11.7%, CN(Cc1ccccc1)C(=O)COC(=O)c1ccccc1Nc1ccccc1 -4.32%, Cn1c(CC(=O)Nc2ccc(F)cc2)nnc1SCC(=O)NC1CCCCC1 7.79%, COc1cc(OC)c(C(=O)NNC(=O)c2ccccc2-n2cccc2)cc1OC -9.97%, COc1ccccc1-c1cc(NC(C)=O)c2ncc(-c3ccc(F)cc3)n2c1 18.1%, C=CCC1(C#N)C(=S)NC(C)=C(C(=O)OCC)C1c1ccccc1 (stereo not drawn) 20.2%, O=C(NC1CCCC1)C1CC(=O)N(c2ccc(F)cc2)C1 (stereo not drawn) 0.701%, CN(Cc1nc2ccccc2c(=O)[nH]1)Cc1cc(=O)oc2ccc3ccccc3c12 14.1%, Cc1cccc(NC(=O)NC2(C)CCS(=O)(=O)C2)c1 (stereo not drawn) -6.44%, COC(=O)CCCC1=CC2=C(c3ccccc3)C(=O)C(C)(OC(=O)C3CCCC3)C(=O)C2=CN1c1ccc(OC)cc1 (stereo not drawn) -4%, CSc1ccc(CNC(=O)c2ccc(NC(=O)C3=CSCCO3)cc2)cc1 22.9%, CNC(=O)/C(C#N)=C/c1c(F)cccc1Cl 14.6%, COc1ccccc1NC(=O)CCN1CCN(c2ccc(Cl)cc2)CC1 8.41%, COCCN(C(=O)COC(=O)Cc1cccc(OC)c1)c1c(N)n(Cc2ccccc2)c(=O)[nH]c1=O 5.12%, N#C/C(=C/c1ccc(Cl)cc1)NC(=O)c1ccccc1 -13.8%, COc1ccc(C(C#N)(CC(=O)O)c2cnccn2)cc1OC (stereo not drawn) 7.82%, CCCC(NCC(=O)Nc1ccccc1C(=O)NC1CC1)c1ccccc1 (stereo not drawn) 11.1%, NC(=O)C1(Nc2ccc(-c3ccccc3)cc2)CCCC1 13.2%, CCC(C)(C)c1ccc(OCC(=O)N(C)C)c(C(C)(C)CC)c1 2.98%, CCOc1ccc(N2C(=O)/C(=C/c3ccc(C)o3)N(C)C2=S)cc1 -1.02%, COc1ccnc2c1c(=O)n(Cc1cccc(F)c1)c(=O)n2C 13.9%, COCCNC(=O)c1ccc(-n2c(SCc3cccnc3)nc3ccccc3c2=O)cc1 7.94%, CCN(CC)S(=O)(=O)c1ccc(N(C)Cc2ccc(C(F)(F)F)cc2)nc1 3.82%, CC(=O)Nc1ccc(NC(=O)[C@@H](NC(=O)c2cccc(C)c2)C(C)C)cc1 12.9%, Cc1ccc2c(=O)oc(N(C)C)nc2c1 8.34%, CC(=O)Oc1ccc(C(=O)Nc2nccs2)cc1 3.06%, Cc1nccn1-c1ccc(NC(=O)[C@H]2O[C@@H](n3ccc(=O)[nH]c3=O)[C@H](O)[C@@H]2O)cc1 1.64%, CC1CCN(c2ccc([N+](=O)[O-])c(SCCO)c2)CC1 13.8%, Cc1ccc(NC(=O)CSc2nn3c(=O)c(C)nnc3s2)cc1Cl 20.9%, CCOC(=O)c1cccc(NC(=O)CN2C(=O)C3CC=CCC3C2=O)c1 (stereo not drawn) 6.29%, Cn1c(SCC(=O)Nc2ccc(Br)cc2F)nnc1-c1ccco1 6.52%, COc1ccc(N2CCN(C(=O)CCNC(=O)c3ccc(Br)cc3)CC2)cc1 4.57%, O=S(=O)(NC1CC2CCC1C2)c1ccc(Cl)cc1 (stereo not drawn) 8.97%, CCCCOc1ccc(N(CC(=O)NC(C)C)C(=O)CCC(=O)Nc2ccccn2)cc1 -1.05%, CCOc1cc2[nH]c(=O)n(CCC(=O)NCc3ccc(OC)cc3)c(=O)c2cc1OCC -1.79%, COc1ccc(/C=C/C2=CC(C)(C)NC(=S)N2)c(OC)c1 -2.28%, Fc1ccc(COc2cccc(-c3n[nH]c(=S)o3)c2)cc1 -1.11%, CSCCNCc1cn(-c2ccc(F)cc2F)nc1-c1ccccc1C -14.2%
